These results are taken from PubChem BioAssay (NCATS).

Inconclusive results are not listed. Active and inactive are the calls of the source. Calls follow the shape of the dose curve; as a rule, active = well fitted curve in the direction sought with a large enough effect; inconclusive = small, poorly fitted or top-dose-only effect, or another doubt; inactive = no such curve, though single readings can be large; an effect the other way counts as inactive or inconclusive.

Assay [1] can be described thus: Quantitative High-Throughput drug screen in 47 multiple myeloma cell lines against the NCATS MIPE library collection: JIM3_ECACC cell viability assay (AID 1918963; also: nearly all actives have a fitted effect of over 35% in size; also: potency is read from the fitted curve at half-maximal effect). The method in brief:
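CellTiter-Glo luminescence (ATP) after 48 h compound exposure, 37C/5% CO2; 500 cells/well; MIPE 4.0 approved/investigational drugs pinned in; DMSO = 100%, media only = 0% viability.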

A short description of assay [2]: Quantitative High-Throughput drug screen in 47 multiple myeloma cell lines against the NCATS MIPE library collection: JIM1_ECACC cell viability assay (AID 1918964; also: potency is read from the fitted curve at half-maximal effect). The method in brief: (§1)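 CellTiter-Glo ATP luminescence gave viability after 48 h compound treatment at 37C of 500 multiple myeloma cells per well. Normalisation used DMSO-only wells as 100% and media-only wells as 0% viability; primary qHTS of approved and investigational drugs.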

Assay [3] in a line: Quantitative High-Throughput drug screen in 47 multiple myeloma cell lines against the NCATS MIPE library collection: JJN3_DSMZ cell viability assay (AID 1918966; also: nearly all actives have a fitted effect of over 50% in size; also: potency is read from the fitted curve at half-maximal effect). The method in brief:
as §1

Assay [4] is described as follows: Quantitative High-Throughput drug screen in 47 multiple myeloma cell lines against the NCATS MIPE library collection: H1112_PLB cell viability assay (AID 1918967; also: nearly all actives have a fitted effect of over 30% in size; also: potency is read from the fitted curve at half-maximal effect). The method in brief:
as §1

Assay [5] in a line: Quantitative High-Throughput drug screen in 47 multiple myeloma cell lines against the NCATS MIPE library collection: Karpas25_ECACC cell viability assay (AID 1918968; also: nearly all actives have a fitted effect of over 35% in size; also: potency is read from the fitted curve at half-maximal effect). The method in brief:
as §1

A short description of assay [6]: Quantitative High-Throughput drug screen in 47 multiple myeloma cell lines against the NCATS MIPE library collection: KMS12BM_JCRB cell viability assay (AID 1918971). Also: nearly all actives have a fitted effect of over 35% in size. Also: potency is read from the fitted curve at half-maximal effect. The method in brief: (§2)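 Inhibition of cell viability is measured here. Each line was plated at 500 cells per well, treated with MIPE 4.0 drugs, kept 48 hours at 37C, then assayed for ATP content by CellTiter-Glo luminescence.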

Assay [7] is described as follows: Quantitative High-Throughput drug screen in 47 multiple myeloma cell lines against the NCATS MIPE library collection: KMS12PE_JCRB cell viability assay (AID 1918972). Also: nearly all actives have a fitted effect of over 30% in size. Also: potency is read from the fitted curve at half-maximal effect. The method in brief: (§3)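 Myeloma cells (500 per well) were exposed to MIPE 4.0 compounds by pin transfer and incubated 48 hours at 37C, 5% CO2. Viability was read as ATP by CellTiter-Glo luminescence, normalised to DMSO (100%) and media-only (0%) wells.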

Assay [8] in a line: Quantitative High-Throughput drug screen in 47 multiple myeloma cell lines against the NCATS MIPE library collection: KMS20_JCRB cell viability assay (AID 1918973). Also: nearly all actives have a fitted effect of over 45% in size. Also: potency is read from the fitted curve at half-maximal effect. The method in brief: as §1
Assay [9] in a line: Quantitative High-Throughput drug screen in 47 multiple myeloma cell lines against the NCATS MIPE library collection: KMS26_JCRB cell viability assay (AID 1918975). Also: nearly all actives have a fitted effect of over 45% in size. Also: potency is read from the fitted curve at half-maximal effect. The method in brief:
as §2

The nature of assay [10]: Quantitative High-Throughput drug screen in 47 multiple myeloma cell lines against the NCATS MIPE library collection: MOLP8_DSMZ cell viability assay (AID 1918977). Also: nearly all actives have a fitted effect of over 45% in size. Also: potency is read from the fitted curve at half-maximal effect. The method in brief: (§4)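 Myeloma cells (500/well) treated with MIPE 4.0 compounds for 48 h at 37 °C, 5% CO2. Viability read as ATP via CellTiter-Glo luminescence after 5 min at RT; DMSO-only wells = 100%, media-only = 0% viability.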

The nature of assay [11]: Quantitative High-Throughput drug screen in 47 multiple myeloma cell lines against the NCATS MIPE library collection: NCIH929_DSMZ cell viability assay (AID 1918978). Also: nearly all actives have a fitted effect of over 35% in size. Also: potency is read from the fitted curve at half-maximal effect. The method in brief:
as §4

Assay [12] in a line: Quantitative High-Throughput drug screen in 47 multiple myeloma cell lines against the NCATS MIPE library collection: MM1R_ATCC cell viability assay (AID 1918981). Also: nearly all actives have a fitted effect of over 35% in size. Also: potency is read from the fitted curve at half-maximal effect. The method in brief: as §4
A short description of assay [13]: Quantitative High-Throughput drug screen in 47 multiple myeloma cell lines against the NCATS MIPE library collection: LP1_DSMZ cell viability assay (AID 1918982). Also: nearly all actives have a fitted effect of over 35% in size. The method in brief:
as §4

The nature of assay [14]: Quantitative High-Throughput drug screen in 47 multiple myeloma cell lines against the NCATS MIPE library collection: INA6_PLB cell viability assay (AID 1918965; also: nearly all actives have a fitted effect of over 55% in size; also: potency is read from the fitted curve at half-maximal effect). The method in brief: as §3
The nature of assay [15]: Quantitative High-Throughput drug screen in 47 multiple myeloma cell lines against the NCATS MIPE library collection: OCIMY1_PLB cell viability assay (AID 1918979). Also: nearly all actives have a fitted effect of over 35% in size. The method in brief:
as §4

A short description of assay [16]: Quantitative High-Throughput drug screen in 47 multiple myeloma cell lines against the NCATS MIPE library collection: MM1S_ATCC cell viability assay (AID 1918980). Also: nearly all actives have a fitted effect of over 45% in size. Also: potency is read from the fitted curve at half-maximal effect. The method in brief: as §4
The nature of assay [17]: Quantitative High-Throughput drug screen in 47 multiple myeloma cell lines against the NCATS MIPE library collection: KMS27_JCRB cell viability assay (AID 1918970). Also: nearly all actives have a fitted effect of over 30% in size. Also: potency is read from the fitted curve at half-maximal effect. The method in brief:
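Luminescent ATP read-out (CellTiter-Glo, 5 min at room temperature) after 48 h compound exposure of 500 KMS27_JCRB cells per well; DMSO wells define full viability and media-only wells zero.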

Assay [18] is described as follows: Quantitative High-Throughput drug screen in 47 multiple myeloma cell lines against the NCATS MIPE library collection: MMM1_PLB cell viability assay (AID 1918976). The method in brief: as §4
Assay [19] in a line: Quantitative High-Throughput drug screen in 47 multiple myeloma cell lines against the NCATS MIPE library collection: KMS21BM_JCRB cell viability assay (AID 1918974). Also: potency is read from the fitted curve at half-maximal effect. Particulars: ATP luminescence, 48 h; viability: at 45.8 µM (top of the series). The method in brief:
as §1

In the case of `COc1nc(N)nc2c1ncn2[C@@H]1O[C@H](CO)[C@@H](O)[C@@H]1O`, the Potency result in [1], in assay [2], in [4], in assay [5], in assay [6] and in assay [7] was “inactive” each time. For the same compound, the Potency entry in [9], in assay [10], in assay [11], in assay [12] and in assay [13] was “inactive” in each case. Besides, the Potency in assay [3] was 13.2 µM (active); in [8], 23.5 µM (active).
For `C[C@]12C=CC(=O)C=C1CC[C@@H]1[C@@H]2C(=O)C[C@@]2(C)[C@H]1CC[C@]2(O)C(=O)CO`, the Potency entry in assay [1], in assay [14], in assay [6], in [7], in assay [11] and in [15] was “inactive” each time. For the same compound, the Potency result in [16], in assay [12] and in assay [13] was “inactive” throughout. Besides, in assay [8], the Potency was 0.129 µM (active).
With `CCN(CC)CCn1c(=O)c(Cc2ccc(OC)cc2)nc2ccccc21`, the Potency result in assay [1], in assay [2], in assay [6], in [7], in [9] and in assay [11] was “inactive” throughout. Further, the Potency result in [15], in assay [16], in assay [12] and in assay [13] was “inactive” in each case. Also, the Potency in [17] is 10.5 µM (active).
Take `CCCCS(=N)(=O)CCC(N)C(=O)O` (configuration not stated): the Potency entry in [1], in [3], in assay [4], in assay [5], in [17] and in [6] was “inactive” each time. Also, the Potency result in [7], in assay [9], in assay [10], in assay [11], in assay [15] and in [16] was “inactive” each time. Moreover, the Potency entry in [12] and in assay [13] was “inactive” throughout.
`COc1cccc(N(C)C(=S)Oc2ccc3c(c2)CCCC3)n1`: the Potency entry in [1], in assay [4], in assay [6], in assay [9], in assay [10] and in [11] was “inactive” in each case. Also, the Potency entry in [15] and in assay [12] was “inactive” throughout. The Potency in assay [14] was 16.6 µM (active); in [16], 18.7 µM (active).
As to `CC1=NN(c2ccccc2)C(=O)C1`, the Potency result in [1], in assay [2], in assay [17], in [7], in assay [10] and in assay [15] was “inactive” throughout. In addition, the Potency entry in assay [16] was “inactive”. The Potency in assay [14] is 13.2 µM (active).
For `CN(Cc1cc(Br)cc(Br)c1N)C1CCCCC1`, the Potency result in [1], in assay [17], in assay [7], in [10], in assay [11] and in assay [16] was “inactive” throughout. Besides, the Potency in assay [18] was 33.2 µM (active).
Turning to `CCOC(=O)[C@H](CCc1ccccc1)N[C@H]1CS[C@H](c2cccs2)CN(CC(=O)O)C1=O`, the Potency entry in assay [1] and in assay [15] was “inactive” each time. Further, the Potency in assay [2] was 1.32 µM (active); in [14], 2.96 µM (active); in assay [3], 16.6 µM (active); in assay [4], 13.2 µM (active); in assay [5], 5.9 µM (active); in assay [17] it was 0.296 µM (active). Moreover, the Potency in assay [6] was 23.5 µM (active); in assay [7], 1.66 µM (active); in [8], 1.66 µM (active); in assay [19], 0.132 µM (active); in assay [9] it was 18.7 µM (active); in [18], 16.6 µM (active). The figures for the Potency in assay [10], in assay [11] and in assay [16] were 20.9 µM (active), 5.9 µM (active) and 0.418 µM (active), respectively.
Regarding `O=C(NCC1CN(c2ccc(N3CCOCC3=O)cc2)C(=O)O1)c1ccc(Cl)s1` (configuration not stated), the Potency entry in [1], in assay [6], in assay [10], in assay [11], in [15] and in [12] was “inactive” throughout. For the same compound, in [5], the Potency is 16.6 µM (active).
On to `NC(=O)N1c2ccccc2CC(=O)c2ccccc21`, for which the Potency entry in assay [1], in assay [2], in assay [4], in assay [5], in [17] and in assay [7] was “inactive” in each case. Further, the Potency result in assay [8], in assay [10], in assay [11], in [12] and in assay [13] was “inactive” each time.
Turning to `CCN(C)C(=O)Oc1cccc([C@H](C)N(C)C)c1`, the Potency entry in [1], in assay [2], in [14], in [4], in [5] and in assay [7] was “inactive” throughout. In addition, the Potency result in [10], in assay [11] and in assay [16] was “inactive” each time.
As for `CCOC(=O)c1ccc(C#Cc2ccc3c(c2)C(C)(C)CCS3)nc1`, the Potency in assay [1] was 18.7 µM (active); in assay [7], 11.8 µM (active). Besides, the Potency result in assay [14], in [17] and in assay [8] was “inactive” each time.
With `Nc1[nH]c(=O)ncc1F`, the Potency entry in assay [1], in assay [2], in assay [3], in assay [4], in assay [5] and in [17] was “inactive” in each case. Besides, the Potency result in [6], in assay [7], in [8], in assay [10], in assay [11] and in assay [13] was “inactive” in each case. Moreover, the Potency in assay [18] was 8.33 µM (active).
As to `CNS(=O)(=O)Cc1ccc2[nH]cc(CCN(C)C)c2c1`, the Potency entry in [1], in assay [2], in assay [17], in assay [6], in assay [7] and in [8] was “inactive” in each case. Moreover, the Potency result in assay [9], in [11] and in assay [13] was “inactive” in each case.
`CCC(=O)O[C@]1(C(=O)SCF)[C@H](C)C[C@H]2[C@@H]3C[C@H](F)C4=CC(=O)C=C[C@]4(C)[C@@]3(F)[C@@H](O)C[C@@]21C`: the Potency result in [1], in assay [2], in assay [3], in assay [6], in assay [7] and in [9] was “inactive” each time. Moreover, the Potency entry in [10] and in [13] was “inactive” each time. The Potency in assay [4] is 20.9 µM (active).
On to `O=C(O)c1ccc(-n2nc(-c3ccccc3O)nc2-c2ccccc2O)cc1`, for which the Potency was 18.7 µM (active) in [1]; 18.7 µM (active) in [2]; 18.7 µM (active) in [14]; 16.6 µM (active) in assay [5]; 18.7 µM (active) in assay [17]; 20.9 µM (active) in assay [6]. Moreover, in assay [19], the Potency was 20.9 µM (active).
In the case of `Cc1ncc([N+](=O)[O-])n1CCO`, the Potency result in [1], in [14], in assay [3], in assay [4], in assay [5] and in assay [17] was “inactive” in each case. Also, the Potency result in assay [7], in assay [19], in [10], in assay [11], in assay [15] and in [13] was “inactive” throughout.
In the case of `COc1cc2c(Nc3ccc(Br)cc3F)ncnc2cc1OCC1CCN(C)CC1`, the Potency result in assay [1] and in assay [19] was “inactive” each time. Moreover, the Potency in assay [14] is 9.35 µM (active); in assay [3], 18.7 µM (active); in assay [5] it was 8.33 µM (active); in [6] it was 18.7 µM (active); in [8] it was 9.35 µM (active); in [11] it was 8.33 µM (active). Besides, the Potency in assay [16] and in assay [12] was 23.5 µM (active) throughout.
For `COc1ccc(-c2ccc3cc(C(=O)O)ccc3c2)cc1C12CC3CC(CC(C3)C1)C2`, the Potency result in assay [1], in assay [14], in assay [17], in assay [7], in assay [9] and in assay [11] was “inactive” throughout. Moreover, the Potency was 2.35 µM (active) in assay [6], 2.64 µM (active) in assay [18], 5.26 µM (active) in [16] and 7.43 µM (active) in assay [12].
